Assay results reported in PubChem BioAssay (NCATS).
Records with an inconclusive call do not appear. Calls of active or inactive are those of the source. Unless noted, calls come from the whole dose curve; as a rule, active = well fitted curve in the direction sought with a large enough effect; inconclusive = small, poorly fitted or top-dose-only effect, or another doubt; inactive = no such curve, though single readings can be large; an effect the other way counts as inactive or inconclusive.

Assays:
[1] = Primary qHTS for inhibitors of nuclear receptor binding SET domain protein 2 (NSD2) in an RCH-ACV wild type WT cells (2C) (AID 1645877); note: nearly all actives have a fitted effect of over 70% in size; note: potency is the fitted concentration of half-maximal effect
[2] = molecular target: Phospholipid hydroperoxide glutathione peroxidase GPX4 (Homo sapiens) (UniProt P36969); experiment: Primary qHTS Assay for Inhibitors of Recombinant Selenoprotein Glutathione Peroxidase 4 (GPX4) (AID 1845192); settings: outcome: dose series up to 50 µM unless noted; note: nearly all actives have a fitted effect of over 65% in size
Phospholipid hydroperoxide glutathione peroxidase GPX4 (Homo sapiens), sequence (P36969 whole entry, looked up): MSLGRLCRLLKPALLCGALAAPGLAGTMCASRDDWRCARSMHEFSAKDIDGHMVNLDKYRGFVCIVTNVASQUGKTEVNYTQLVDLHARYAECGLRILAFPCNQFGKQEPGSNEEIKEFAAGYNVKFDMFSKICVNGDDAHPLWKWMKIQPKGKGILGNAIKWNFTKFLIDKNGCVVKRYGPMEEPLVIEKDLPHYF
In short: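 qHTS, GR-coupled: GPX4 200 nM + cpd 30 min RT → GSH 1 mM, NADPH 0.5 mM, GR 100 nM → CHP 0.5 mM start; fluor 340/450 at t0 and t15 min; no-enzyme wells as control.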

[3] = molecular target: Lysosomal acid glucosylceramidase (Homo sapiens) (UniProt P04062); experiment: Glucocerebrosidase-p2 (AID 348; in the data active = potency below about 10 µM; note: potency is the fitted concentration of half-maximal effect); settings: purified GBA, blue fluorogenic substrate, 40 min
Lysosomal acid glucosylceramidase (Homo sapiens), sequence (P04062 whole entry, looked up): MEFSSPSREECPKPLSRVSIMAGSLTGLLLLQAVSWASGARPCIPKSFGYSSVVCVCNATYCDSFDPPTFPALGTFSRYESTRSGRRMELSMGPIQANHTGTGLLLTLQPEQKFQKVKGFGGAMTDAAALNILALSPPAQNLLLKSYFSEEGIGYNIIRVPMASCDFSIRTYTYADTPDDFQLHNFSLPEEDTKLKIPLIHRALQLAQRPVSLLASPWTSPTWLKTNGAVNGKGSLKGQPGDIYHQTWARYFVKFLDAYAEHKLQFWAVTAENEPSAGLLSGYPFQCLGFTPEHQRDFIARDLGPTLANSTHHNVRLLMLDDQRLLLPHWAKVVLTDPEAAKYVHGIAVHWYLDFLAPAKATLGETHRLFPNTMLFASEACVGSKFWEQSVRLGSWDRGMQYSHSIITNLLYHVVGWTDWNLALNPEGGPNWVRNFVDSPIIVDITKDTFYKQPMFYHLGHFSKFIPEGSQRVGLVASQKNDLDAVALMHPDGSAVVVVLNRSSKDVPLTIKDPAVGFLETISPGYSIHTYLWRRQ
In short: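 Normal human glucocerebrosidase (0.2 nM) with blue fluorogenic substrate (80 uM final) in citrate/phosphate pH 5.9 with 10mM sodium taurocholate, 0.01% tween-20; 40 min RT, NaOH/glycine stop; fluorescence Ex 365/Em 440; AC50 from a titration from 0.6 nM upwards.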

[4] = Stat Signaling Pathway (AID 446; active = well fitted curve in either direction with a large enough effect, not every such curve was filed as active;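 note: ME-180 cervical cancer cells given 40 pM IL-6 alongside compound; SIE-controlled beta-lactamase reporter measured as 460/530 nm FRET emission ratio; % is set by controls: 0 for no effect and ±100 for the full control effect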); settings: ME-180 SIE beta-lactamase reporter, IL-6 stimulated, 5 h; at 7.69 µM (top of the series) unless noted
In short: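 Compound effects on IL-6-induced STAT reporter activity were measured in ME-180 cells. After overnight culture, cells were co-treated with 40 pM IL-6 for 5 hrs before beta-lactamase substrate loading at room temperature.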

[5] = molecular target: Glucocorticoid receptor (Homo sapiens) (UniProt P04150); experiment: GR-GFP Redistribution (AID 450;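 active = compounds whose dose series gives a full or clear partial fitted curve of increased nuclear translocation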; note: potency is the fitted concentration of half-maximal effect); settings: U2OS GR-GFP nuclear translocation, laser cytometry, 2 h
Glucocorticoid receptor (Homo sapiens), sequence (P04150 whole entry, looked up, the tested form may be a part): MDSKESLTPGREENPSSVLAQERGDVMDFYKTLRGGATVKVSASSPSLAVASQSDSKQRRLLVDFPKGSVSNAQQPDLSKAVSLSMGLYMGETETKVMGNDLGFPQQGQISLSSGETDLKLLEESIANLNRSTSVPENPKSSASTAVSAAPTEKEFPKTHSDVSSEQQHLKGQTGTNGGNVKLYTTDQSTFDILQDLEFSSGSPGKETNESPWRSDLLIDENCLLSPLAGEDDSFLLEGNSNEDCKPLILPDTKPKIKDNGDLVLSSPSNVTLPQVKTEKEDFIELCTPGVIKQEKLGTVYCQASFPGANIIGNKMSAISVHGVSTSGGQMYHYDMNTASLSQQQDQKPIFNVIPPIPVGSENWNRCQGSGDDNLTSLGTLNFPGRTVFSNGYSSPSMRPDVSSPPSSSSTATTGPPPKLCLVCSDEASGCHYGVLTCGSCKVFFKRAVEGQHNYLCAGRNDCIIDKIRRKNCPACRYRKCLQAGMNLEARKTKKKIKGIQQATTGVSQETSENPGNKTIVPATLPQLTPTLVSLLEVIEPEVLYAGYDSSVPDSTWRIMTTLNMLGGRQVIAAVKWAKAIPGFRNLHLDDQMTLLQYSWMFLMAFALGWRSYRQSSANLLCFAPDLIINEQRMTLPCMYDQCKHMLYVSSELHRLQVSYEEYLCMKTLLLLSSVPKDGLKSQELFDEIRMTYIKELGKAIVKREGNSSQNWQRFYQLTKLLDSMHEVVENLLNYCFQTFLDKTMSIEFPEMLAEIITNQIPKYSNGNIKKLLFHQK

[6] = molecular target: Glucocorticoid receptor (Homo sapiens) (UniProt P04150); experiment: GR-EFC Redistribution (AID 451; calls by dose curve; note: potency is the fitted concentration of half-maximal effect); settings: CHO-K1 GR-EFC translocation, beta-gal luminescence, 2 h
In short: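 CHO-K1 cells stably expressing nuclear-localized β-gal enzyme acceptor and GR fused C-terminally to the enzyme donor fragment; ligand-driven nuclear translocation restores β-gal by complementation. Compounds titrated up to 46 uM final, 2 h at 37 °C; luminescence read.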

[7] = molecular target: Mitogen-activated protein kinase 10 (Mus musculus) (UniProt Q61831); experiment: JNK3 AlphaScreen Assay (AID 530; active = well fitted curve in either direction with a large enough effect, not every such curve was filed as active;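 note: kinase came from lysate of stimulated human HepG2 cells; signal reports phosphorylation of biotinylated GST-cJun 1-79 at Ser73 with 10 µM ATP; % is set by controls: 0 for no effect and ±100 for the full control effect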)
In short: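 Biotinylated GST-cJun(1-79) served as substrate for JNK3 in HepG2 lysates stimulated with IL-1beta and TNF-alpha. ATP was 10 uM final, pH 7.6. Ser73 phosphorylation was quantified by AlphaScreen (680 nm excitation).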

[8] = molecular target: 3',5'-cyclic-AMP phosphodiesterase 4B (Homo sapiens) (UniProt Q07343); experiment: qHTS Assay for Inhibitors of PDE-IV (AID 607; active = well fitted activation curve with a large enough effect in the main read-out, with a control signal flat, not every such curve was filed as active; note: % of control where 0% means no effect)
3',5'-cyclic-AMP phosphodiesterase 4B (Homo sapiens), sequence (Q07343 whole entry, looked up): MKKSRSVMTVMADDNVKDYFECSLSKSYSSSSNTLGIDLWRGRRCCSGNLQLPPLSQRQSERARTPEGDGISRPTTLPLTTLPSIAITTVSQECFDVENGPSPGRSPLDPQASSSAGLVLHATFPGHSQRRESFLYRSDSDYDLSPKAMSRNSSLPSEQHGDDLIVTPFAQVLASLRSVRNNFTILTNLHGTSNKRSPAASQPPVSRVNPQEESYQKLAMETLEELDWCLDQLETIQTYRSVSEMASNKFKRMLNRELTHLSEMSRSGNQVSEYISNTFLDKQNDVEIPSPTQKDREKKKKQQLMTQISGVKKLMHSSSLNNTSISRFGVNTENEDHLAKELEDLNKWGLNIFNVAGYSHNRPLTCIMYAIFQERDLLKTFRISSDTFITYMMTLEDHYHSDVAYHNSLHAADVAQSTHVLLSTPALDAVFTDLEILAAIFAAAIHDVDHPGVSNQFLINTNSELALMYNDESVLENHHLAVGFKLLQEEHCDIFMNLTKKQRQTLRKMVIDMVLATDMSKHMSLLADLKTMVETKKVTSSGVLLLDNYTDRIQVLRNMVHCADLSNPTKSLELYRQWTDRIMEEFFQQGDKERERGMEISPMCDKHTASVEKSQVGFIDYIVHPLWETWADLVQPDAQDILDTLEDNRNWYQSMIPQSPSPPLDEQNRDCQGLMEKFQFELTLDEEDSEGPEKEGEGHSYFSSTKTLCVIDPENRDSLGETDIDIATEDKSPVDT
In short: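 ACTOne HEK293 cells carry a modified cAMP-gated CNG channel and express endogenous PDE4; plated 1000 cells/well, compounds up to 22.9 uM final. Membrane-potential dye fluorescence (ex 535/em 590) was read; parental cells received 10 uM forskolin + 100 uM RO 20-1724.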

[9] = AP1 Signaling Pathway (AID 357; active = well fitted curve in either direction with a large enough effect, not every such curve was filed as active;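 note: ME-180 reporter cells stimulated with EGF at its EC50 level; % is set by controls: 0 for no effect and ±100 for the full control effect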); settings: ME-180 (cervical carcinoma) AP-1-bla reporter, EGF-induced, beta-lactamase ratio, 5 h; at 7.69 µM (top of the series) unless noted
In short: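 Titration-series screen for positive or negative modulators of EC50 EGF-induced signaling in ME-180 cells carrying an AP-1-driven beta-lactamase reporter. After 5 hours at 37 degrees Celsius, CCF4 460nm/530nm emission ratio gave %Activity; AC50 values derived.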

[10] = NFAT Signaling Pathway (AID 444; active = well fitted curve in either direction with a large enough effect, not every such curve was filed as active;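 note: carbachol stimulus at about its EC50 of 1 µM final; % is set by controls: 0 for no effect and ±100 for the full control effect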); settings: Jurkat NFAT-bla M1, carbachol, beta-lactamase ratio, 5 h; at 7.69 µM (top of the series) unless noted
In short: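 Jurkat cells carrying an NFAT-driven β-lactamase reporter and co-transfected muscarinic M1 receptor were treated with compound plus carbachol (1 uM final, an EC50 level) for 5 h at 37 °C. CCF4 loading followed for 1 h at RT; 460/530 nm ratio gave %activity.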

[11] = molecular target: Cytochrome P450 3A4 (Homo sapiens) (UniProt P08684); experiment: qHTS Assay for Activators of Cytochrome P450 3A4 (AID 885); note: nearly all actives have a fitted effect of over 65% in size
Cytochrome P450 3A4 (Homo sapiens), sequence (P08684 whole entry, looked up): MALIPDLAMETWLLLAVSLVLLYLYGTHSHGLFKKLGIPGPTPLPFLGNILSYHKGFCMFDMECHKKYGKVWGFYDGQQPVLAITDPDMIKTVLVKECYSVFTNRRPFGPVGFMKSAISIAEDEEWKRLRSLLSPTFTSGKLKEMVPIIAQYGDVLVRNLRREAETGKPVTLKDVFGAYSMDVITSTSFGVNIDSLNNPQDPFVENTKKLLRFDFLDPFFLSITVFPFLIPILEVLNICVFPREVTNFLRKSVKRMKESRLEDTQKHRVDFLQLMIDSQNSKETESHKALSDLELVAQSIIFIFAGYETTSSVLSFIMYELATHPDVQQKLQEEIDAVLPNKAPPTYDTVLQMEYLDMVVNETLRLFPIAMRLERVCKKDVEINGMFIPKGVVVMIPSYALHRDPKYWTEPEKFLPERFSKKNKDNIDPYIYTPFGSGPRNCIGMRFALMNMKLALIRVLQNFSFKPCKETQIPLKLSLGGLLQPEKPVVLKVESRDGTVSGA
In short: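 CYP3A4 activity: Luciferin-PPXE O-dealkylation, 25uM substrate, 200mM KPO4, RT throughout. Read-out is luciferase luminescence; higher values reflect activation.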

[12] = qHTS Assay for Modulators of Human Peripheral Myelin Protein 22 (PMP22) Expression/Activity (AID 1967; active = well fitted curve in the direction sought with a large enough effect in the signal ratio; the % refers to the signal ratio;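 note: 0% = untreated cells and 100% end not stated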)
In short: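 Mouse MSC80 Schwann cells carrying Pmp22 promoter–green click beetle luciferase plus EF-alpha–red luciferase control, dosed 24 h at 37 °C. Dual-filter luminescence, overlap-corrected; %Activity from green/red ratio normalised to untreated cells, concentration-response curves fitted.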

[13] = qHTS profiling for inhibitors of Plasmodium falciparum proliferation (AID 504749); note: potency is the fitted concentration of half-maximal effect; nearly all actives have a fitted effect of over 60% in size; settings: P. falciparum in erythrocytes, SYBR Green DNA, 72 h
In short: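 Fluorescence of SYBR Green-bound parasite DNA, read at 485/535 nm, served as the growth measure. Infected erythrocytes were cultured with compound 72 h; artemisinin (0.29 uM) and DMSO wells defined the normalization range.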

[14] = qHTS for differential inhibitors of proliferation of Plasmodium falciparum line 7G8 (AID 1815);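 note: parasite growth measured after three days of incubation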; note: potency is the fitted concentration of half-maximal effect;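 for activity change, negative = inhibition: plate controls were vehicle wells for no effect and reference inhibitor wells for full effect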
[15] = qHTS for differential inhibitors of proliferation of Plasmodium falciparum line GB4 (AID 1816); settings: Potency: Plasmodium falciparum GB4 proliferation inhibition;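 note: parasite growth measured after 72 h incubation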; note: potency is the fitted concentration of half-maximal effect;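 for activity change, negative = inhibition: 0% = vehicle DMSO and -100% = reference inhibitor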
[16] = qHTS for differential inhibitors of proliferation of Plasmodium falciparum line 3D7 (AID 1876); note: potency is the fitted concentration of half-maximal effect;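 for activity, negative = inhibition: parasite growth measured after three days of culture; 0% = vehicle wells and -100% = reference inhibitor wells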
[17] = qHTS for differential inhibitors of proliferation of Plasmodium falciparum line W2 (AID 1883); settings: Potency: Plasmodium falciparum W2 proliferation inhibition;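 note: parasites grown with compound for 72 h before lysis and staining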; note: potency is the fitted concentration of half-maximal effect;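 for activity change, negative = inhibition: 0% = vehicle wells and -100% = control inhibitor wells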
[18] = qHTS for differential inhibitors of proliferation of Plasmodium falciparum line HB3 (AID 1886); settings: Potency: Plasmodium falciparum HB3 proliferation inhibition;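 note: parasites grown with compound for 72 h before SYBR Green readout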; note: potency is the fitted concentration of half-maximal effect;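 for activity change, negative = inhibition: plate controls were vehicle for no effect and reference inhibitor for full effect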
[19] = molecular target: RecQ-like DNA helicase BLM (Homo sapiens) (UniProt P54132); experiment: qHTS Validation Assay for Inhibitors of Bloom's syndrome helicase (BLM) (AID 2364);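 note: plate controls were DMSO vehicle for no effect and enzyme-free control for full effect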
RecQ-like DNA helicase BLM (Homo sapiens), sequence (P54132 whole entry, looked up): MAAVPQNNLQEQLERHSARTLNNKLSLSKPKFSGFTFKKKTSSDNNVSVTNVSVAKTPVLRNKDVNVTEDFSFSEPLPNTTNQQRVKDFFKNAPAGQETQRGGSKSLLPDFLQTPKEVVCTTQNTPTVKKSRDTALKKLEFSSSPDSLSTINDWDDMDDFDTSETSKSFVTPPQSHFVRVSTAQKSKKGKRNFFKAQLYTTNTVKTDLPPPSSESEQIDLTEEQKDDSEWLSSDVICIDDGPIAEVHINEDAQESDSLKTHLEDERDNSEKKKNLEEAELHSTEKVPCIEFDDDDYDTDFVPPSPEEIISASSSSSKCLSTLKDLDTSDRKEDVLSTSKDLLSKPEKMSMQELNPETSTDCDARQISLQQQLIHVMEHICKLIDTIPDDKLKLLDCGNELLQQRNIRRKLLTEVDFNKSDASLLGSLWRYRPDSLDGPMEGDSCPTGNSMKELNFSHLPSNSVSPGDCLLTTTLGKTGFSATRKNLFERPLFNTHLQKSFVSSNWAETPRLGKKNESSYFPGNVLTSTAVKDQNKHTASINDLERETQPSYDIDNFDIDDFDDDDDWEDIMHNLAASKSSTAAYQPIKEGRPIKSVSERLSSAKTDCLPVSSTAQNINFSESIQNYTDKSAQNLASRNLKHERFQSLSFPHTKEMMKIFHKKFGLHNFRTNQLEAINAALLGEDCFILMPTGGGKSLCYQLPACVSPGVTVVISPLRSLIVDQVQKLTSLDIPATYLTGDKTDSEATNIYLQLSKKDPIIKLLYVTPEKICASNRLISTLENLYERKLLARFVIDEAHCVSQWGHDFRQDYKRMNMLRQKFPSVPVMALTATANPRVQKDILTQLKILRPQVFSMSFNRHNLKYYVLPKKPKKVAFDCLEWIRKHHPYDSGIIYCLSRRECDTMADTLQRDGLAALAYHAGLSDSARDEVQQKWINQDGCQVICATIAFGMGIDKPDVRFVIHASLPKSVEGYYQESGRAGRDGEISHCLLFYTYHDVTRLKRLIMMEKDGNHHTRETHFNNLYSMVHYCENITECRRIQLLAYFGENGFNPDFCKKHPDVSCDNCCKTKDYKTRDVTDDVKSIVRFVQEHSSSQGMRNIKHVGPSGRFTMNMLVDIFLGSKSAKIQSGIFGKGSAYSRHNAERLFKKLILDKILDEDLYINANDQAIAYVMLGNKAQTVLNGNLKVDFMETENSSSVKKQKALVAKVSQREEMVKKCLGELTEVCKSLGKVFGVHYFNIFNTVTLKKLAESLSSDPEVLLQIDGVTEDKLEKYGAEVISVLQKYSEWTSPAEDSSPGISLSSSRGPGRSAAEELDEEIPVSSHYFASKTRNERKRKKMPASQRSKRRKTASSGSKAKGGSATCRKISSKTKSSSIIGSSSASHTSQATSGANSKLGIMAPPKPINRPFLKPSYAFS
In short: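 BLM 50 nM in 25 mM Tris-HCl pH 8.0, 5 mM NaCl, 2 mM MgCl2, 1 mM DTT, 0.01% Tween-20, 2.5 ug/ml poly(dI-dC); 15 min cpd preinc, RT. Start: 200 nM forked DNA + 2 mM ATP (final). TAMRA read, 2 reads 2 h apart.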

[20] = molecular target: Endonuclease 4 (Escherichia coli (strain K12)) (UniProt P0A6C1); experiment: Counterscreen for APE1 Inhibitors: qHTS Validation Assay for Inhibitors of Endonuclease IV (AID 1708); note: % is set by controls: 0 for no effect and ±100 for the full control effect
In short: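 Measured as reaction progress, the fluorescence gain between first and third kinetic reads after adding 50 nM TAMRA/BHQ-2 THF duplex to 2 nM enzyme preincubated 15 min with compound; 2 mM MgCl2, pH 7.5.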

O=C(Nc1cccc(C(F)(F)F)c1)c1cccc2cc(Oc3cc(CO)ncn3)ccc12
inactive: Potency [1] | Potency [2]

Nc1n[n+]([O-])c2ccccc2[n+]1[O-]
inactive: Potency [2]
active: Potency [1] 10.5 µM

COc1ccccc1-c1cncnc1NCCN1CCOCC1
inactive: Potency [3] > 11.4 µM | activity, negative = inhibition [4] 1.09% | Potency [5] > 46 µM | Potency [6] > 46 µM | outcome [7] | Potency [8]

O=c1c(CCc2ccccc2)nc2cnc(N3CCNCC3)nc2n1C1CC1
inactive: Potency [3] > 11.4 µM | activity change, negative = inhibition [9] -9.21% | activity change, negative = inhibition [10] -7.73% | activity, negative = inhibition [4] -12.8% | Potency [5] > 9.22 µM | Potency [6] > 46 µM | outcome [7] | Potency [11]

O=C(NO)c1cnc(N2C[C@H]3C[C@@H]2CN3c2cc(C(F)(F)F)ccn2)nc1
active: Potency [1] 2.95 µM
inactive: Potency [2]

CC(=O)[C@@]1(O)CC[C@H]2C3CCC4=CC(=O)CC[C@]4(C)C3CC[C@@]21C (stereo partly drawn)
inactive: outcome [12]

COCCn1c(=O)c(CCc2ccccc2)nc2cnc(N3CCNCC3)nc21
inactive: Potency [3] > 11.4 µM | activity change, negative = inhibition [9] -4.91% | activity change, negative = inhibition [10] 10.2% | activity, negative = inhibition [4] -1.73% | Potency [5] > 9.22 µM | Potency [6] > 46 µM | Potency [8]

CC(C)C[C@H]1C(=O)N2CCCC2[C@]2(O)O[C@](NC(=O)[C@@H]3C=C4c5cccc6[nH]c(Br)c(c56)C[C@H]4N(C)C3)(C(C)C)C(=O)N12 (stereo partly drawn)
active: Potency ([13]; parasite line A) 11.2 µM | Potency ([13]; parasite line B) 5.62 µM

COc1ccc(Oc2ncc3nc(-c4ccccc4)c(=O)n(C4CC4)c3n2)cc1
inactive: Potency [3] > 11.4 µM | activity change, negative = inhibition [9] -15.8% | activity change, negative = inhibition [10] 5.68% | activity, negative = inhibition [4] -1.16% | Potency [5] > 9.22 µM | Potency [6] > 46 µM | outcome [7] | Potency [8]

CC(C)CN(C)c1nc(N)c(C(=O)N=C(N)N)nc1Cl
active: Potency [14] 11.2 µM | Potency [15] 11.2 µM | Potency [16] 3.98 µM | Potency [17] 2.82 µM | Potency [18] 8.91 µM
inactive: activity change, negative = inhibition [10] -14% [at 38 µM] | activity, negative = inhibition [4] -2.92% [at 38 µM] | Potency [6] > 46 µM | outcome [7] | Potency [8] | Potency [19]

CC(=O)NCCc1ccc(O)c(O)c1
inactive: activity change, negative = inhibition [9] -4.94% [at 38 µM] | activity change, negative = inhibition [10] 11.3% [at 38 µM] | activity, negative = inhibition [4] 5.1% [at 38 µM] | Potency [5] > 46 µM | Potency [6] > 46 µM | Potency [8] | outcome [20] | outcome [12]

CCSC(N)=Nc1ccc(C(F)(F)F)cc1
inactive: activity change, negative = inhibition [9] -5.3% [at 38 µM] | activity change, negative = inhibition [10] 0.554% [at 38 µM] | activity, negative = inhibition [4] 13.4% [at 38 µM] | Potency [5] > 46 µM | Potency [6] > 46 µM | outcome [7] | Potency [8] | Potency [11] | outcome [20] | Potency [14] | Potency [16] | Potency [18] | outcome [12]

CO[C@H]1/C=C/O[C@@]2(C)Oc3c(C)c(O)c4c(O)c(c(/C=N\N5CCN(C6CCCC6)CC5)c(O)c4c3C2=O)NC(=O)/C(C)=C\C=C\[C@H](C)[C@H](O)[C@@H](C)[C@@H](O)[C@@H](C)[C@H](OC(C)=O)[C@@H]1C
active: Potency [1] 20.9 µM | Potency ([13]; parasite line A) 1.58 µM | Potency ([13]; parasite line B) 0.631 µM

CCCCCCCCCCCCCCC/C=C/[C@@H](O)[C@H](NC(=O)CCCCCCCCCCCCC)OC (tested in a mixture with another compound)
inactive: outcome [20] | Potency [14] | Potency [15] | Potency [16] | Potency [17] | Potency [18] | outcome [12]

CC(O)[C@@H](O)[C@H]1CNc2nc(N)[nH]c(=O)c2N1 (stereo partly drawn)
inactive: Potency [14] | Potency [15] | Potency [16] | Potency [17] | Potency [18]

COc1ccc2c(c1)c(CC(=O)O)c(C)n2Cc1ccc(F)cc1
inactive: activity change, negative = inhibition [9] 1.56% [at 38 µM] | activity change, negative = inhibition [10] 6.06% [at 38 µM] | activity, negative = inhibition [4] 11.9% [at 38 µM] | Potency [5] > 46 µM | Potency [6] > 46 µM | outcome [7] | Potency [8] | outcome [20]
